This passage reports growth results from PubChem BioAssay (NCI).

About 83,000 compounds went through this panel and 20% of them were active in at least one assay; those are over-represented in the sample as a whole.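 Results are percent growth after 48 hours of single-concentration exposure. 100 means growth as in untreated cells, lower positive values show inhibition; negative values down to -100 show cell death.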 Values without a mark were called inactive. The source made the active and inactive calls. The calls were made as follows: active = growth percent below 10; inactive = the rest.

Among the test systems are SK-MEL-2 melanoma; EKVX NSCLC; SN12C renal; UO-31 renal; TK-10 renal; ACHN renal; CAKI-1 renal; A498 renal; CCRF-CEM leukemia.
Experiment in all cases: NCI-60 one-dose screen, 48 h (100 = growth as untreated, 0 = no growth, -100 = all killed)
Holding throughout (conditions): 10 µM unless noted

With `CCCCNc1nnc2n(Cc3ccccc3)c(=O)c3c4c(sc3n12)CCCC4`, the growth in the assay with SK-MEL-2 melanoma was 41.6%; in the assay on EKVX NSCLC it was 60.8%; with SN12C renal, 46%; in the assay with UO-31 renal, 34.2%; in the assay with TK-10 renal, 59.3%; in the assay on ACHN renal, 40.8%. The values for the growth in the assay on CAKI-1 renal, in the assay on A498 renal and in the assay with CCRF-CEM leukemia were 42.6%, 45.4% and 59.2%, respectively.
In the case of `Oc1c(CN2CCCC2)cc(CSCc2ccccc2)c2cccnc12`, the growth in the assay with SK-MEL-2 melanoma is 11.3%; with EKVX NSCLC it was 37%; in the assay on SN12C renal it was 17.6%; in the assay on UO-31 renal it was -18% (active); in the assay with TK-10 renal, 22.4%; in the assay with ACHN renal, 5.28% (active). In addition, the figures for the growth with CAKI-1 renal, with A498 renal and in the assay on CCRF-CEM leukemia were 7.37% (active), 9.44% (active) and -14.9% (active), respectively.
On to `O=C(O)[C@@H](Cc1ccc2ccccc2c1)NC(=O)n1c2ccccc2c2ccccc21`, for which the growth was 33.3% in the assay with SK-MEL-2 melanoma; 47.9% in the assay with EKVX NSCLC; 34.1% in the assay with SN12C renal; 38.9% with UO-31 renal; 58.1% in the assay on TK-10 renal; 48.8% in the assay on ACHN renal. For the same compound, the growth in the assay with CAKI-1 renal is 30.5%; with A498 renal it was 9.24% (active); in the assay on CCRF-CEM leukemia, 13%.
Regarding `COc1ccc(/C=C/C(=O)c2cc(OC)c(OC)c(OC)c2)cc1OCC(=O)Nc1nc2ccc(OC(F)(F)F)cc2s1`, the growth with SK-MEL-2 melanoma is 45.7%; in the assay on EKVX NSCLC, 62.1%; with SN12C renal, 19.1%; in the assay on UO-31 renal, 3.8% (active); with TK-10 renal, -6.47% (active); in the assay on ACHN renal, -1.17% (active). Moreover, the growth was 9.57% (active) in the assay with CAKI-1 renal, 68.1% with A498 renal and 20.4% in the assay with CCRF-CEM leukemia.
On to `Cc1ccc(-c2nc(SCc3nc4cc(Cl)c(Cl)cc4[nH]3)[nH]c(=O)c2C#N)cc1`, for which the growth in the assay with SK-MEL-2 melanoma is 90.1%; in the assay on EKVX NSCLC it was 96.4%; with SN12C renal, 102%; in the assay with UO-31 renal it was 81.7%; with TK-10 renal, 99.3%; in the assay with ACHN renal, 106%. Further, the growth in the assay with CAKI-1 renal is 88.3%; in the assay with A498 renal, 112%; with CCRF-CEM leukemia, 111%.
As for `O=C1Nc2ccccc2/C1=C\c1c[nH]c2ccc(Br)cc12`, the growth in the assay with SK-MEL-2 melanoma was 66.8%; in the assay with EKVX NSCLC, 79.5%; in the assay on SN12C renal, 84.9%; in the assay with UO-31 renal it was 46%; with TK-10 renal it was 75.3%; in the assay with ACHN renal, 53.6%. The results for the growth in the assay on CAKI-1 renal, in the assay on A498 renal and with CCRF-CEM leukemia were 55%, 108% and 66.1%, respectively.
Take `CC(=O)Oc1ccc(OC(C)=O)c2ccccc12`: the growth with SK-MEL-2 melanoma is 113%; in the assay on EKVX NSCLC, 92.3%; in the assay on SN12C renal it was 85.8%; in the assay on UO-31 renal it was 23.7%; with TK-10 renal, 103%; with ACHN renal it was 75.7%. The results for the growth in the assay on CAKI-1 renal, with A498 renal and in the assay with CCRF-CEM leukemia were 100%, 118% and -6.08% (active), respectively.
Consider `C=CC(=O)Nc1ccc(Oc2nccc(Nc3nnc(-c4ccc(C)cc4)s3)n2)cc1`, for which the growth is 79.4% with SK-MEL-2 melanoma; 103% with EKVX NSCLC; 84% in the assay with SN12C renal; 55.7% with UO-31 renal; 135% in the assay with TK-10 renal; 68.5% in the assay on ACHN renal. The growth is 41.1% with CAKI-1 renal, 83.3% with A498 renal and 50.5% in the assay with CCRF-CEM leukemia.
On to `CC(C)(C)c1cc(Cl)c(O)c(CNCCO)c1`, for which the growth in the assay on SK-MEL-2 melanoma was 113%; in the assay on EKVX NSCLC, 101%; with SN12C renal, 109%; in the assay with UO-31 renal it was 99.7%; with TK-10 renal, 105%; in the assay on ACHN renal it was 110%. Besides, the growth with CAKI-1 renal was 94.1%; in the assay with A498 renal, 89.4%; in the assay with CCRF-CEM leukemia, 110%.
With `CS(=O)(=O)c1ccc(NC(=O)c2ccccc2)nc1`, the growth is 109% in the assay on SK-MEL-2 melanoma; 109% in the assay with EKVX NSCLC; 99.1% with SN12C renal; 99.9% with UO-31 renal; 93.5% in the assay with TK-10 renal; 111% in the assay on ACHN renal. For the same compound, the growth was 106% with CAKI-1 renal, 92.3% in the assay with A498 renal and 74.7% with CCRF-CEM leukemia.
Turning to `CC1C=CC(OC(=O)C(C)(O)CCC(O)(C(=O)OC2CC(O)C(C(C)C)CC2(C)O)C(C)C)(C(C)C)CC1` (stereo unspecified), the growth with SK-MEL-2 melanoma was -81.6% [4.63 µM] (active); in the assay with EKVX NSCLC, -73.6% [4.63 µM] (active); with SN12C renal, -62.4% [4.63 µM] (active); in the assay on UO-31 renal it was -99.6% [4.63 µM] (active); in the assay on TK-10 renal, -86.1% [4.63 µM] (active); with ACHN renal, -93.8% [4.63 µM] (active). Also, the growth in the assay on CAKI-1 renal is -97.3% [4.63 µM] (active); with A498 renal, -92.3% [4.63 µM] (active); in the assay on CCRF-CEM leukemia, -31.8% [4.63 µM] (active).
As for `CSc1nn2c(-c3ccc4ccccc4c3)ccnc2c1C#N`, the growth in the assay with SK-MEL-2 melanoma is -7.77% (active); in the assay with EKVX NSCLC, 33.5%; in the assay on SN12C renal it was 23.4%; in the assay with UO-31 renal it was 16.7%; with TK-10 renal, -2.29% (active); with ACHN renal, 16%. Further, the growth was 22.4% in the assay with CAKI-1 renal, 21.9% with A498 renal and 41% with CCRF-CEM leukemia.
Take `Cc1ccc(-c2nc(N3CCNCC3)c3oc(-c4ccc(C)cc4)nc3n2)cc1`: the growth in the assay on SK-MEL-2 melanoma is 99.2%; in the assay with EKVX NSCLC, 120%; in the assay with SN12C renal, 50.9%; in the assay with UO-31 renal, 64.6%; in the assay on TK-10 renal it was -30.4% (active); with ACHN renal, 50.7%. Besides, the growth in the assay with CAKI-1 renal was 101%; with A498 renal, 94.8%; with CCRF-CEM leukemia, -72.2% (active).
Consider `Fc1cc(Nc2ccc3c(OCCCN4CCOCC4)cccc3n2)ccc1Cl`, for which the growth with SK-MEL-2 melanoma was 88.8%; in the assay with EKVX NSCLC it was 39.9%; with SN12C renal, 62.6%; with UO-31 renal, 33.3%; in the assay on TK-10 renal, 66.1%; in the assay on ACHN renal, 52.6%. Besides, the growth with CAKI-1 renal was 54.8%; in the assay on A498 renal, 54.4%; in the assay on CCRF-CEM leukemia, 29.2%.
